Compounds with a hit are over-represented: about 11% of the library has one in this group of screens.
PNC inhibitor: inhibitors of perinucleolar compartment assembly; activity change (PNC), negative = inhibition, % at 10 µM; AID 2417; hit rate 3.1% among 140,000; PC3M PTB-GFP, PNC prevalence imaging, 16 h; hits give low values;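 active means readout at or below -70, meaning at least 70% loss of cells showing the perinucleolar compartment, a nuclear body marking cancer cells; inconclusive means readout between -30 and a set limit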
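Read-out is percentage of cells bearing a perinucleolar compartment, from automated 20x imaging of fixed, Hoechst-stained PC3M PTB-GFP cells. Cells were seeded 4 h, then exposed 16 h to compound (23 nl of library stock) in duplicate plates.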
HPGD inh: inhibitors of human 15-hydroxyprostaglandin dehydrogenase (HPGD); P15428; purified HPGD, NADH fluorescence kinetic, PGE2 substrate; Potency, µM, usual class: inhibitors; AID 894; hit rate 4.3% among 150,000
Target sequence (P15428 whole entry, looked up): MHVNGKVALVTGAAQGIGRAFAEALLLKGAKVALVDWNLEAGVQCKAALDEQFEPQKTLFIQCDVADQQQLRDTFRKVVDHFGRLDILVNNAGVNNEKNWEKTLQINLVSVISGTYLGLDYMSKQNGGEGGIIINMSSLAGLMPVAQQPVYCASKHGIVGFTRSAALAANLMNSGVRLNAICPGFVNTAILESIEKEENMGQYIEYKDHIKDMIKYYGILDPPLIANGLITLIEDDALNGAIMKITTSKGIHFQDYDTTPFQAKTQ
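NADH formation kinetics: reaction with 30 uM PGE2 and 1 mM NAD+ (final), 20 nM enzyme, Tris-HCl pH 8 with Tween 20, after 15 min compound preincubation at room temperature. Fluorescence change, last versus first of five reads.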
ALDH1A1 block: inhibitors of human aldehyde dehydrogenase 1A1 | Potency, µM (titrated, usually from 75.3 µM), actives largely listed as inhibitors | Purified ALDH1A1, NADH fluorescence, propionaldehyde substrate | AID 1030 | hit rate 7.3% among 220,000
Each line names hits and unclear results; the compound was inactive in the other large screens. Unless noted, the call rests on the fitted dose curve; in most records, active means well fitted inhibition curve with a large enough effect (not every such curve was filed as active); inconclusive means small, poorly fitted or top-dose-only effect, or another doubt; inactive means no such curve, though single readings can be large or run the other way.

COc1ccc2c(c1)O[C@H](c1ccc3c(c1)OCO3)[C@@H](OC(=O)NCCc1ccc(OC)c(OC)c1)C2=O	none (no result: PNC inhibitor)
CC(C)C1=C[C@@]23CC[C@@H]4[C@](C)(CCC[C@@]4(C)C(=O)O)[C@@H]2C[C@@H]1[C@@H](C(=O)O)[C@@H]3C(=O)O	none (no result: PNC inhibitor)
CC(C)CCNC(=O)NC(=O)COC(=O)/C=C/c1cc(Br)ccc1F	none (no result: PNC inhibitor, HPGD inh)
O=C(NC1CCCCC1)c1sc(N2CCOCC2)nc1-c1ccccc1	ALDH1A1 block inconclusive
COc1ccc(CNC(=O)C(c2cccs2)N(Cc2ccco2)C(=O)Cc2cccs2)cc1 (stereo not given)	ALDH1A1 block 2µM
COc1ccc(-c2nn(CCC(=O)O)cc2CCC(=O)O)cc1	none
CC(NS(=O)(=O)c1cccc(S(=O)(=O)c2ccccc2)c1)C(=O)O (stereo not given)	none
CNc1cc(N2CCCC2)ccc1[N+](=O)[O-]	none (no result: PNC inhibitor, HPGD inh)
COc1ccc(OC)c(C2C3=C(N=C4SCC(=O)N42)c2ccccc2CC3)c1 (stereo not given)	PNC inhibitor inconclusive, HPGD inh 22µM, ALDH1A1 block inconclusive
CC(C)(C)c1nnc2sc(SCCN3C(=O)c4ccccc4C3=O)nn2c1=O	none
Cc1ccc(C(=O)OCC(=O)c2c[nH]c3ccccc23)cc1S(=O)(=O)N1CCCCC1	none
CC(=O)OCC(=O)[C@@]1(O)CCC2C3C[C@H](C)C4=CC(=O)C=CC4(C)C3C(O)CC21C (stereo not given in full)	none (no result: PNC inhibitor)
O=C1CN(C(=O)c2ccccc2F)c2ccccc2N1	PNC inhibitor inconclusive
CN(C)CC(=O)N1CCc2ccccc2C1	none (no result: PNC inhibitor, HPGD inh)
Nc1nonc1C(=O)N/N=C/c1cccc([N+](=O)[O-])c1	none
CC(C)(C)C(=O)Nc1cccc(OC(F)(F)C(F)Cl)c1 (stereo not given)	none (no result: PNC inhibitor, HPGD inh)
CC(=O)OC[C@@H]1O[C@@H](O/N=C2/C[C@@H](O)[C@@H](O)[C@@H]3[C@@H]4C(=O)N(Cc5ccccc5)C(=O)[C@H]4CC[C@@H]23)[C@H](OC(C)=O)[C@H](OC(C)=O)[C@@H]1OC(C)=O	none (no result: PNC inhibitor, HPGD inh)
COc1ccc(CC(=O)Nc2cc(C)on2)cc1	PNC inhibitor inconclusive
COc1ccc(NC(=O)CSc2ccc(NC(C)=O)cc2)cc1S(=O)(=O)N1CCCCC1	PNC inhibitor inconclusive
COc1cc(NC(=S)N2CCN(C(=O)c3ccco3)CC2)c(OC)cc1Cl	HPGD inh 31.6µM, ALDH1A1 block 25.1µM
COc1ccc(-n2nnnc2Sc2ccc(S(=O)(=O)N3CCOCC3)cn2)cc1	HPGD inh 7.1µM, ALDH1A1 block 2.8µM
COc1cc(/C=C(/C#N)c2ccccc2)ccc1Oc1ccc([N+](=O)[O-])cn1	none
O=C1CN(C(=O)c2ccc(Br)o2)C(c2ccc(F)cc2)c2cc(Cl)ccc2N1 (stereo not given)	PNC inhibitor inconclusive, ALDH1A1 block 22µM
O=C(NC(C(=O)c1ccccc1)N1CCCCCC1)c1ccco1 (stereo not given)	PNC inhibitor inconclusive, ALDH1A1 block 14µM
Cc1ccc(C(=O)Nc2nnc(NC(=S)Nc3ccccc3)s2)cc1	ALDH1A1 block 22.4µM (no result: PNC inhibitor, HPGD inh)
Clc1ccc(Cc2nnc(-c3ccccc3Br)o2)cc1	HPGD inh 20µM
Cc1onc(-c2c(F)cccc2Cl)c1C(=O)NC(=S)Nc1c(C)n(C)n(-c2ccccc2)c1=O	none (no result: PNC inhibitor, HPGD inh)
Cc1ccc(NC(=O)c2sc3nc4c(c(-c5ccco5)c3c2N)CCC4)cc1	ALDH1A1 block 4.47µM
CCN(CC)CCNc1ccc2nnc(CCNS(=O)(=O)c3ccc(C)cc3)n2n1	none (no result: PNC inhibitor, HPGD inh)
CC1(C)OC(=O)C(=CNCC(O)c2ccccc2)C(=O)O1 (stereo not given)	ALDH1A1 block 11µM
CC(C)OC(=O)C(=O)NNc1ccccc1	none
O=c1c(-c2ccnn2-c2ccc(F)cc2)cnc2n1CCS2	none
CCOC(=O)c1c(NC(=O)c2cc(C)on2)c2cc([N+](=O)[O-])ccc2n1C	none (no result: PNC inhibitor, HPGD inh)
Cc1ccc(S(=O)(=O)NCCCOC(=O)Nc2ccncc2)cc1	PNC inhibitor inconclusive, ALDH1A1 block 16µM
O=C(NN=C1c2ccccc2-c2ccccc21)c1cccc(Br)c1	none
CN(C)c1ccc(NC(=O)/C=C/c2ccccc2Cl)cc1	ALDH1A1 block inconclusive
Cc1cccc(-n2c(-c3csc4ccccc34)n[nH]c2=S)c1	HPGD inh 14.1µM, ALDH1A1 block inconclusive
O=C(CCN1CCCCC1)NNC(=O)C12CC3CC(CC(C3)C1)C2	none (no result: PNC inhibitor, HPGD inh)
N#CC1=C(SCC(=O)NCc2ccccc2)NC(=O)CC1c1ccco1 (stereo not given)	ALDH1A1 block 8.9µM
CCOc1ccccc1C(=O)N[C@H](C(=O)OCc1cc([N+](=O)[O-])cc2c1OCOC2)C(C)C	PNC inhibitor inconclusive
CCOC(=O)c1cc(NC(=O)c2ccoc2C)cc(C(=O)OCC)c1	ALDH1A1 block 6.3µM
Cc1cc(C)c(NC(=S)N(CCc2ccncc2)C(C)C)c(C)c1	none (no result: PNC inhibitor, HPGD inh)

High-throughput results as filed in PubChem BioAssay.
